ADAM10 inh: ADAM10 inhibition, QFRET primary screen; O14672; recombinant ADAM10, EDANS/DABCYL FRET peptide cleavage, 3 h; inhibition, % at 7 µM; 370,000 compounds, 0.62% hits; AID 720582;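 active = inhibition above a per-campaign cutoff equal to the mean of compounds falling between control-based bounds plus 3 SD, cut at about 20% in these data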;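 also: 0% = DMSO wells while the 100% control is not disclosed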
ADAM17 inh: ADAM17 inhibition, QFRET primary screen | 370,000 compounds, 0.83% hits | AID 720648 | recombinant ADAM17, EDANS/DABCYL FRET peptide cleavage | P78536 | inhibition, % at 6.95 µM;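 active = inhibition above the mean of compounds lying between control limits plus 3 SD, set per campaign, cut at about 8.5% in these data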;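 also: 0% = DMSO-only wells as the low control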
KLK7 zymogen act: activates the human kallikrein-7 zymogen | 370,000 compounds, 0.9% hits | activation, % at 7 µM | P49862 | purified proKLK7, EDANS-DABCYL substrate fluorescence; 100% is mature enzyme control, 0% vehicle;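 active = activation above the mean of all tested compounds plus 3 SD, computed per campaign excluding outliers beyond control limits, cut at about 13% in these data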
Target sequence (P49862 whole entry, looked up): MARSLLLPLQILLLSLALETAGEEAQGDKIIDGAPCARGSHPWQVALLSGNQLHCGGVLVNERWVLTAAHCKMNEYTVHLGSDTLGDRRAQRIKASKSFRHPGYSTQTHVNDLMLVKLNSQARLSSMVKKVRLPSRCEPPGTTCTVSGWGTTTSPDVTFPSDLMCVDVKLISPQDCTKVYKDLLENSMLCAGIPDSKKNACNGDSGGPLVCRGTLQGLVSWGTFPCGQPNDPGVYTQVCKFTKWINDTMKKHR
NR3A LBD binder: modulates the human NR3A ligand-binding domain | AID 1259313 | Tm shift relative to glycine control, % at 25 µM | 340,000 compounds, 2.5% hits | NR3A LBD differential scanning fluorimetry, Tm shift; 0% = protein alone, 100% = glycine-bound protein;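 active = melting temperature shift of at least 10% of the positive control shift, at one fixed dose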
FAS-TE inh: FAS thioesterase (human) inhibition; P49327; recombinant FAS-TE, OMFH fluorogenic substrate, fluorescence endpoint; inhibition, % at 15 µM; 360,000 compounds, 0.67% hits; AID 602261;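 active = compounds whose normalised, plate-corrected inhibition of enzyme fluorescence in the single-dose primary screen is 50% or more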;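 also: 0% = DMSO with enzyme and 100% = substrate without enzyme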
KLK7 act conf: confirmation of human kallikrein-7 zymogen activators; AID 686949; shares compounds with KLK7 zymogen act; activation, % at 7 µM; 3,200 compounds, 68% hits; purified proKLK7, EDANS-DABCYL substrate fluorescence; scaled: vehicle 0, mature enzyme 100;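 active = activation, as change over the incubation, above the mean of all tested compounds plus 3 SD, cut at about 13% in these data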
EDANS interfere: optically interferes with EDANS-DABCYL signal, flagging KLK7 hits; shares compounds with KLK7 zymogen act; EDANS-DABCYL substrate fluorescence interference, no enzyme, 4 h; solvent 0%, active enzyme control 100%; activation, % at 7 µM; 3,200 compounds, 80% hits; AID 686952;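 active = activation above the all-compound mean plus 3 SD, ignoring values outside control-based bounds, cut at about 4.8% in these data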;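 also: value is the 4 h activation minus the activation read at time zero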
Numbers without * were called inactive; i = inactive; / = no result shown. This is a sample that favours compounds with a hit; in the whole collection about 4.6% have one here.

SMILES	ADAM10 inh	ADAM17 inh	KLK7 zymogen act	NR3A LBD binder	FAS-TE inh	KLK7 act conf	EDANS interfere
CCN1CCN(Cc2c(O)c(Cl)cc3c(C)cc(=O)oc23)CC1	i	i	71*	0	-1	81*	80*
COc1ccc(NC(C)=O)cc1NC(C)c1nc2sc(C)c(C)c2c(=O)[nH]1 (stereo not given)	-84	-28	16*	-1	-3	9	9.3*
CC(C)(C)OC(=O)C[C@@H]1C/C=C\C[C@@H](CC(=O)N[C@H](CO)Cc2ccccc2)C(=O)N2CCC[C@@H]2COC1=O	6	6	1	1	-2	/	/
COC(=O)c1cccc(Nc2cc(C)n(-c3cccc(C(=O)OC)c3)c(=O)c2)c1	-8	0	0	/	/	/	/
Cc1cc(C)c(C#N)c(SCS(=O)Cc2ccccc2)n1 (stereo not given)	6	1	0	-1	19	/	/
O=C(c1cc(F)ccc1F)N1CCC(Oc2cccnc2)CC1	-2	-1	1	/	/	/	/
COc1ccc(-c2ccnc3nc(/N=C/N(C)C)nn23)cc1	i	i	44*	2	/	66*	63*
c1ccc(CCNc2ccnc3cc4ccccc4cc23)cc1	i	-385	32*	-2	-6	-36	-52
C[C@@H](CCCCC1(C)OCCO1)CCC(=O)N(c1ccccc1)c1ccccc1	-6	0	1	/	/	/	/
CCN(CC)CCNS(=O)(=O)c1ccc2c3c(cccc13)C(=O)N2	i	-377	100*	1	-4	58*	70*
CCCCN(CC)CCNC(=S)Nc1ccc2nc(N3CCN(C)CC3)cc(C)c2c1	-53	-28	3	/	0	/	/
O=C(OCC#CCSc1nnc(-c2cccc3ccccc23)o1)c1ccc(Cl)c(C(F)(F)F)c1	-9	-6	/	/	/	/	/
CCCCN(CC)CCNC(=O)CCC(=O)Nc1ccc2nc(N3CCN(C)CC3)cc(C)c2c1	i	i	78*	-1	-4	106*	115*
NC(=O)c1ccsc1NC(=O)COC(=O)c1cc(Cl)ccc1O	-43	-21	76*	19*	-5	90*	91*
O=S(=O)(c1ccc(F)cc1)N1CCN(S(=O)(=O)c2cc(F)ccc2F)CC1	5	2	0	0	-4	/	/
CC(=O)N1CCC2(CC1)CC(=O)c1cc(OCC(=O)N3CCOCC3)ccc1O2	i	-390	62*	-2	-4	69*	65*
COc1cc(/C=C/C(=O)N2C(=O)c3cccc(N)c3C2=O)cc(OC)c1OC	-144	-46	21*	1	-7	307*	297*
Nc1cccc2[nH]c(=O)c3ccccc3c12	i	-327	20*	1	-7	21*	21*
COc1ccc(OC)c(/C=N/NC(=O)c2[nH]nc3c2CCc2ccccc2-3)c1	-210	-65	-7	10	4	/	/
CN1C(=O)c2cc(NC(=O)C3CC3)ccc2OC[C@H]2O[C@@H](CC(=O)NC3CCC3)CC[C@@H]21	1	-10	0	/	/	/	/
CCOCCCn1c(=N)c(C(=O)NCc2ccc3c(c2)OCO3)cc2c(=O)n3ccccc3nc21	-77	-26	0	/	/	/	/
CC1(C)Oc2cc3oc(=O)ccc3c3c2C2C1CCC(C)(O3)C2O (stereo not given)	i	-200	16*	/	0	24*	31*
Cc1ccc(C(=O)N2CCC(Oc3cccnc3)CC2)c(C)c1	2	-2	0	/	/	/	/
CCCCC(=O)Nc1ccc(C(=O)NCC2COc3ccccc3O2)cc1 (stereo not given)	3	3	1	/	/	/	/
CCCn1c(N)c(N(CCOC)C(=O)COC(=O)c2ccccc2NCCO)c(=O)[nH]c1=O	i	i	24*	-2	-8	29*	29*
SMILES	ADAM10 inh	ADAM17 inh	KLK7 zymogen act	NR3A LBD binder	FAS-TE inh	KLK7 act conf	EDANS interfere
NNC(=O)c1ccc(CSc2cccc3cccnc23)cc1	-303	-114	13*	-1	0	4	-1
O=C(O)c1ccccc1/C=N/NC(=O)c1cc(-c2ccco2)nc2ccccc12	i	-188	15*	-2	3	29*	31*
Cc1oc2cc(O)ccc2c(=O)c1Oc1ccccc1	i	i	54*	-3	-4	74*	75*
CCC1CCc2c(sc(NC(=O)c3ccco3)c2C(N)=O)C1 (stereo not given)	-26	-8	91*	715*	12	-13	-16
COc1ccc(Nc2ccc(Cl)nn2)cc1	5	-3	0	-2	-2	/	/
COc1ccc(S(=O)(=O)N2CCC(c3nc4ccccc4o3)CC2)c(OC)c1	2	4	0	/	/	/	/
Cc1cc(C)cc(Cn2c3ccc(NC(=S)NC4CCCCC4)cc3c(=O)n2C)c1	i	-222	-22	/	-4	/	/
CN(C)/C=N/c1nc2nccc(-c3cccnc3)n2n1	-307	-77	13*	-1	-4	65*	62*
CCOC(=O)c1cc2nc(-c3ccco3)cc(C(F)(F)F)n2n1	i	-180	19*	1	-4	0	-2
CCC(=O)Nc1ccc(Cl)c(NC(=S)NC(=O)c2ccco2)c1	3	-3	0	-8	10	/	/
COc1ccccc1OCCOc1ccccc1/C=N/n1cnnc1	1	-1	0	1	-4	/	/
CCN(CC)C(=O)c1ccc2c(c1)nnn2C	-4	-3	16*	0	-14	0	0
S=C(NCc1ccc(Cl)cc1)OC1CCC12CCC(c1ccccc1)CC2 (stereo not given)	-12	-2	0	/	/	/	/
CN(C)C(=O)COC(=O)c1cc(Cl)cc(Cl)c1N	i	i	25*	0	-4	24*	31*
COCCOC(=O)c1c(N)n(CCCN2CCOCC2)c2nc3ccccc3nc12	i	i	46*	0	-2	75*	79*
Cc1cc(-n2c(=O)c(C#N)cc3c(=O)n4ccccc4nc32)no1	i	i	22*	0	4	30*	57*
Oc1cnc2ccccc2c1CN1CCOCC1	-222	-71	15*	0	-6	5	6.9*
COc1ccc(-c2nc3cnccn3c2Nc2ccc(C)cc2)cc1	-281	-83	-8	-3	5	/	/

High-throughput results as filed in PubChem BioAssay.
